# Hits are enriched below; roughly 2.3% of the tested compounds scored in any of these assays.
# H9c2 protect: modulators protecting cardiomyocytes from myocardial damage. H9c2 cardiomyocytes, H2O2 injury protection, ATPLite, 2 h. protection from H2O2 cell death, % at 20 µM. actives 0.63% (n = 360,000);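 active = compounds giving at least 50% protection of heart cells from peroxide-induced death in the single-dose screen, raw or plate-pattern-corrected value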;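 note: 0% = DMSO wells with peroxide and 100% = DMSO wells without peroxide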
# MIN6 prolif: induces beta-cell replication in MIN6 cells; MIN6 cells proliferation, ATPlite luminescence, 48 h; cells starved in 0.2% serum; 100% = growth in 10% serum; proliferation, % at 10 µM; actives 0.29% (n = 330,000);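 active = compounds whose signal lies at least 3.5 SD above the mean of all wells on their plate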;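 note: 0% = DMSO-treated cells in low-serum medium and 100% = 10% serum control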
# TAG inh: reduces triacylglycerol accumulation in H9c2 cells; Nile Red lipid (TAG) fluorescence; cells loaded with 200 µM oleic acid; inhibition, % at 12.5 µM; actives 0.66% (n = 230,000); AID 651582;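 active = pattern-corrected inhibition of lipid staining of at least 50% with the nuclear-stain viability signal not falling by more than 50%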;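 note: 0% = DMSO wells and 100% = triacsin C control wells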
# FAS TE block: inhibitors of human fatty acid synthase thioesterase domain | AID 602261 | P49327 | recombinant FAS-TE, OMFH fluorogenic substrate, fluorescence endpoint | inhibition, % at 15 µM | actives 0.67% (n = 360,000);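 active = compounds whose normalised, plate-corrected inhibition of enzyme fluorescence in the single-dose primary screen is 50% or more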;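 note: 0% = DMSO with enzyme and 100% = substrate without enzyme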
# aDG glyco act: alpha-DG glycosylation activation | Pro5-aDG cells, alpha-DG glycosylation AlphaScreen (IIH6); 0% Pro5, 100% B10-LARGE cell signal | activation, % at 10 µM | actives 0.22% (n = 360,000) | AID 624168;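 active = activation of at least 8% versus controls, or a plate z-score of at least 8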;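 note: Pro5 are CHO cells carrying HIG-tagged alpha-DG that lacks glycosylation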
# Calpain2 inh: inhibitors of pig calpain II; purified calpain II, fluorogenic peptide substrate, 30 min; inhibition, % at 16 µM; actives 0.37% (n = 220,000); AID 1236;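 active = inhibition above about 50%, limit read from the data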
# Active calls of the source: *; i = inactive; x = not tested or not shown.
SMILES,H9c2 protect,MIN6 prolif,TAG inh,FAS TE block,aDG glyco act,Calpain2 inh
COCCCN(Cc1ccco1)C(=O)Cn1ncc2c([nH]c3ccccc32)c1=O,59.7*,-0.6,x,-3.1,-0.1,x
CCc1nnc(NC(=O)CSc2nnc(CNc3ccc(OC)cc3)n2C)s1,68.3*,-3.9,x,-9.4,-0.1,13.5
COCCCn1cc(CN2CC(N3CCN(Cc4ccccc4F)CC3)CS2(=O)=O)nn1 (centres undefined),x,x,x,-12.5,0.2,x
O=[N+]([O-])c1cccnc1N1CCN(Cc2ccc3c(c2)OCO3)CC1,5.1,-1.6,2.8,22.3,-0.1,x
O=C1NC[C@H](CCCCN2C[C@H](Cc3ccc(O)cc3)N(CC3CCCCC3)C(=O)C2=O)N(CC2CCCCC2)C1=O,x,x,x,-5.0,-0.2,x
O=C(CCc1nc2ccccc2c(=O)[nH]1)N1CCN(c2ccccc2Cl)CC1,63.9*,-1.2,14.8,3.5,0.9,x
O=C(Nc1cc(S(=O)(=O)Nc2ccc(Cl)cc2)ccc1O)c1ccc(S(=O)(=O)N2CCCCCC2)cc1,-25.7,-6.5,19.3,-13.0,-0.2,11.5
O=C(C[n+]1ccccc1)N/N=C/c1cc(Br)cc(Br)c1O,46.0,-5.8,x,4.6,-0.2,x
Cc1c(O)ccc2c3c(c(=O)oc12)CCC(C)C3 (centres undefined),51.9*,-1.4,-15.8,3.0,0.4,i
CC[C@H](C)C(C(=O)N1CCN(C(=O)OC(C)(C)C)CC1)n1cc(C(CO)NC(=O)OC(C)(C)C)nn1 (some centres undefined),16.0,-2.7,-14.7,-6.8,-0.1,-10.2
COc1ccc(-c2c(-c3ccc(S(C)(=O)=O)cc3)sc3ccc(OC)cc23)cc1,0.4,-4.9,32.4,21.6,-0.2,x
CC1(C)NC(=O)N(CC(=O)N2CCN(c3ccc([N+](=O)[O-])cc3)CC2)C1=O,0.9,-0.9,0.4,0.6,0.0,x
COc1ccc2c(c1OC)C(=O)N1c3ccccc3C(=O)N(c3ccccc3)C21 (centres undefined),53.5*,-1.4,x,-1.6,-0.1,-24.9
COc1ccc(-n2ncc3c(NCc4cccs4)ncnc32)cc1,-6.2,-1.8,x,9.2,0.0,8.1
CC(C)(C)N1C(=O)[C@H]2[C@@H](c3ccc(Br)cc3)N3C(=O)N(c4cccc(Br)c4)C(=O)[C@@]3(Cc3ccccc3)[C@H]2C1=O,6.0,-6.6,42.9,85.7*,0.6,x
CS(=O)(=O)c1ccc(C(=O)N2CCc3ccccc3C2)cc1,1.4,-4.3,-11.0,0.1,-0.1,59.5*
NS(=O)(=O)c1ccc(CCNC(=O)CN2CCN(S(=O)(=O)c3ccccc3F)CC2)cc1,-1.5,-2.4,0.5,-5.1,-0.2,x
CCNC(=O)/C(C#N)=C/c1c(N(Cc2ccccc2)Cc2ccccc2)nc2ccccn2c1=O,73.1*,-5.2,x,26.4,-0.2,22.2
CC1CCCC(C)N1C(=O)CSc1nnnn1-c1cccc2c1CCCC2 (centres undefined),-2.5,-1.3,23.6,13.0,0.0,13.8
COc1cc(-c2cc(NC=O)c3ncc(-c4ccc(C(C)=O)cc4)n3c2)cc(OC)c1OC,81.4*,x,1.7,15.4,-0.4,x
CCOc1cc2c(cc1O)C(=NO)CC1C2CCC2(C)C(O)CCC12 (centres undefined),7.3,x,19.2,-8.8,-0.5,x
Cc1cc(C(=O)N/N=C/c2cc(Br)cc(Br)c2OC(=O)c2cccc(F)c2)n[nH]1,82.7*,-5.2,17.9,6.2,-0.2,-91.7
C=CCn1c(SCC(=O)NCCO)nc2sc(C)c(C)c2c1=O,3.8,13.4*,-11.8,-3.1,0.1,22.4
Cc1ccc(CN(C)C(=O)CN2C(=O)NC(c3ccccc3)(c3ccccc3)C2=O)c(C)c1,1.5,-7.6,44.0,30.3,0.2,x
O=C(NCC[C@H]1CC[C@@H](NC(=O)C2CCC2)[C@@H](CO)O1)c1cc(Cl)cc(Cl)c1,x,x,x,x,-0.1,x
SMILES,H9c2 protect,MIN6 prolif,TAG inh,FAS TE block,aDG glyco act,Calpain2 inh
O=C(COc1ccc(F)cc1)NN1C(=O)CSC1=S,0.2,-3.3,0.6,-10.1,-0.3,51.6*
CC(O)(c1cccc(F)c1)c1nc(-c2ccc(S(C)(=O)=O)cc2)cs1 (centres undefined),0.2,x,-12.6,8.1,-0.2,x
Cc1ccc(S(=O)(=O)N2C[C@H]3C(=O)C[C@@H](c4ccc(Cl)cc4)N(S(=O)(=O)c4ccccc4C)[C@H]3C[C@H]2c2cccc(Cl)c2)cc1,-5.2,x,35.6,22.5,-0.1,x
COc1cc(-c2cc(NC=O)c3ncc(-c4ccccc4)n3c2)cc(OC)c1OC,96.0*,x,4.7,17.1,-0.3,x
O=C(Cn1[nH]c(=O)c2ccccc2c1=O)OCC(=O)N1CCc2ccccc2C1,90.0*,-0.6,10.9,-3.3,-0.2,12.1
CCCCOc1ccc(C(=O)NCC(=O)N(C)Cc2nc3ccccc3c(=O)[nH]2)cc1,54.2*,-2.0,1.1,-0.6,0.1,x
CCC(C(=O)NCc1ccc(F)cc1)N(Cc1ccco1)C(=O)c1snc(C(N)=O)c1N (centres undefined),0.6,-1.4,x,4.1,0.4,-61.2
O=C(Cn1[nH]c(=O)c2ccccc2c1=O)N1CC=C(c2ccccc2)CC1,47.9*,0.4,12.1,-2.5,0.1,45.0
CC(C)CCNC(=O)c1cc(S(=O)(=O)N2CCC3(CC2)OCCO3)ccc1F,-1.5,x,-7.1,-0.3,0.5,x
COc1cccc(-n2c(=O)c3sccc3n(CC(=O)NCC3CCCO3)c2=O)c1 (centres undefined),1.6,-1.8,x,-4.0,0.2,x
COc1c(Cl)cc(C(=O)Nc2ccccc2-c2ccccc2)cc1Cl,-5.9,-4.0,x,28.0,0.2,53.7*
COc1ccc(Nc2oc(-c3ccc(OC)cc3)nc2C#N)cc1,-4.8,0.4,24.2,-5.4,-0.1,-7.2
Cn1nnnc1SC(C(=O)Nc1cccc(C(F)(F)F)c1)c1ccccc1 (centres undefined),-2.0,-3.4,x,26.2,2.5,54.0*
COc1ccc(-c2c(C#N)c(N)nc(Sc3ccc(Cl)cc3)c2C#N)cc1,22.1,-3.7,54.1*,-2.1,-0.2,27.1
COCCN(C(=O)COC(=O)/C=C/c1ccc(Cl)c(Cl)c1)c1c(N)n(Cc2ccccc2)c(=O)[nH]c1=O,-6.9,x,8.5,-6.7,0.1,x
CCc1c(O)nc(SCC(=O)Nc2ccc(Cl)cc2)n(-c2ccccc2)c1=O,13.7,x,-2.3,-15.9,-0.3,x
Cc1ccc(O)c(C(=O)CC(=O)c2ccc(C(C)(C)C)cc2)c1,56.9*,-2.8,-3.9,0.9,0.4,x
CCOC(=O)N(C)c1c(CC)nc2c(OCc3ccc(C(F)(F)F)cc3)cccn12,-1.1,x,-0.1,0.3,1.0,x
COc1cc(-c2nnc(SCc3cc(=O)oc4cc(O)c(O)cc34)o2)cc(OC)c1OC,81.2*,-3.5,x,-3.2,0.1,-300.0
CCOC(=O)c1cc(-c2ccc(OC)cc2)n(CCC(=O)NC2CCN(Cc3ccccc3)CC2)c1C,5.1,-5.1,x,5.5,0.6,-10.2
COc1c(OC(C)=O)ccc(/C=C/c2ccc3ccccc3n2)c1[N+](=O)[O-],-14.4,-5.2,x,58.8*,0.0,17.6
CCC(=O)Nc1nc(-c2ccc3c(c2)CC(C)N3S(C)(=O)=O)cs1 (centres undefined),12.5,0.9,1.3,7.6,-0.2,-23.7

# Source: PubChem
